# Laboratory results as given in PubChem BioAssay.
# Assay: small-molecule binders of probe aNOTCH2, primary screen, biochemical, small-molecule microarray, 635/667 nm fluorescence (AID 1121);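 also: score merges feature fluorescence read at 667 nm with its signal to noise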
# Settings: higher = more signal
row,Compound,composite z-score
1,COCCCNC(=O)[C@@]1(Sc2ccc(C)cc2)CC(=O)N(C2CCCCC2)[C@@H]1c1ccc(CO)cc1I,-0.0096
2,[N-]=[N+]=NCc1ccccc1C[C@]1(C(=O)O)COC(c2ccc(OCCCO)cc2)=N1,-0.14
3,COC(=O)[C@@]1(Cc2ccc(OC)cc2)[C@H]2c3cc(C(=O)N(C)C)n(Cc4ccsc4Br)c3C[C@H]2CN1C(=O)c1ccccc1,0.371
4,CCCCC(=C=CC[C@@H](O)c1ccc(OCCO)cc1)C[C@@H](O)c1ccccn1,-0.0785
5,O=C1NC(=O)C2C1C=CC(C(O)c1cccc(O)c1)N2Nc1ccc(Cl)cc1Cl (stereo not given),0.0592
6,[N-]=[N+]=NCc1ccccc1C[C@]1(C(=O)NCc2ccccc2)N=C(c2ccc(OCCCO)cc2)O[C@H]1c1ccccc1CN=[N+]=[N-],0.0522
7,O=C1O[C@H](c2ccccc2)[C@H](c2ccccc2)N2[C@H]1[C@@H](C(=O)N1CCN(c3ncccn3)CC1)[C@]1(C(=O)Nc3ccccc31)[C@H]2c1ccc(O)cc1,-0.0438
8,COC(=O)[C@@]1(Cc2ccc(F)cc2)[C@H]2c3cc(C(=O)N4CCCC4)n(CCO)c3C[C@H]2CN1C(=O)c1ccccc1,0.227
9,O=C1NC(=O)C2C1C=CC(C(O)c1ccc(F)cc1)N2Nc1ccccn1 (stereo not given),-0.0771
10,CC[C@H](C)C(=O)O[C@H]1CC[C@]2(C)C3=C(CCC2C1(C)C)[C@]1(C)CC[C@H]([C@H](C)CCCC(C)C)[C@@]1(C)CC3 (stereo not given in full),-0.146
11,CCCC[C@H]1OB(O)C[C@H]2C1=C(COC)C[C@H]1C(=O)C=CC(=O)[C@H]12,0.144
12,CCCCCCCCCCC(O)C1C=CC2C(=O)N(C)C(=O)C2N1N1CCCCC1 (stereo not given),-0.135
13,C=CC[C@]1(C(=O)NCCCOC)N=C(c2ccc(OCCCO)cc2)O[C@H]1c1ccccc1,-0.131
14,CC1CC/C=C\[C@H]2OC34C=CCN(c5ccc(Cl)cc5)C(=O)[C@H]3N(CCCO)C(=O)[C@]4(C)C2C(=O)O1 (stereo not given in full),-0.18
15,C=C(CC1([C@@H](NP(=O)(c2ccccc2)c2ccccc2)[C@H]2C[C@@H]2CCN(C(=O)OCC)S(=O)(=O)c2ccc(C)cc2)CC1)c1ccccc1,0.354
16,COCC1=C([C@H](O)CCc2ccccc2)[C@H](CO)n2c(=O)n(-c3ccccc3)c(=O)n2C1,-0.212
17,COC(=O)c1ccc([C@H](NC(=O)c2ccccc2)[C@]2(C)C[C@H]2C2CCCCC2)cc1,-0.0282
18,COCCOC(=O)N1C(=O)[C@@]2(c3cc(C#CC4=CCCCC4)ccc31)[C@H](c1ccccc1OCCO)N1[C@H](c3ccccc3)[C@H](c3ccccc3)OC(=O)[C@H]1[C@@H]2C(N)=O,-0.0728

row,Compound,composite z-score
1,C=CCC(OC(C)=O)[C@@H]1[C@@H](N(Cc2cc3ccccc3o2)C(=O)Cc2ccc(OC)cc2)c2cc(OCCCO)ccc2N1C(=O)Cc1ccc2ccccc2c1 (stereo not given in full),-0.0424
2,COc1ccc([Si](C)(C)[C@H]2[C@H](CCO)O[C@@]3(C(=O)N(Cc4ccccc4)c4ccc(N(C=O)c5ccccc5)cc43)[C@@H]2C)cc1,-0.0984
3,CC(C)CNC(=O)[C@@H]1c2ccccc2C(=O)N(Cc2ccccc2Cl)[C@H]1c1ccc(CO)cc1,-0.0404
4,CCCCNC(=O)c1ccc(C#C[Si](C)(C)C)c(OC(C)=O)c1,-0.154
5,COc1cc2c(cc1O)C(c1ccc(CN3CCCC3)cc1)N(Cc1cccc(OC(F)(F)F)c1)CC2 (stereo not given),-0.207
6,C=CCOC(=O)[C@H]1[C@@H]2C(=O)O[C@@H](c3ccccc3)[C@@H](c3ccccc3)N2[C@@H](c2ccc(OCCOC(=O)[C@H]3C[C@H]4C(=O)NCC(=O)N4[C@H]3c3ccc(O)cc3)cc2)[C@]12C(=O)Nc1ccc(I)cc12,-0.104
7,NC(=O)N1C(=O)C2C(C1=O)C1C=C(CCCO)C2C(c2ccc(CN3CCCC3)cc2)N1Cc1cccc(OC(F)(F)F)c1 (stereo not given),-0.0148
8,C=C(CCCC)C(=O)CC[C@H](OC(C)=O)c1ccccc1OCCO,-0.0242
9,C=CCC(OC(C)=O)[C@@H]1[C@@H](N(Cc2cccc3ccccc23)C(=O)c2ccc(-c3ccccc3)cc2)c2cc(OCCCO)ccc2N1C(=O)c1ccc2ccccc2n1 (stereo not given in full),-0.0639
10,COC(=O)[C@@]1(Cc2ccccc2)[C@@H]2[C@@H](CC(=O)[C@H]2CC(=O)C(=O)N(C)C)CN1C(=O)c1ccccc1,-0.0928
11,COCCOC(=O)N1C(=O)[C@@]2(c3cc(C#Cc4ccc(OC)cc4)ccc31)[C@H](C(=O)Nc1nc3ccccc3s1)[C@H]1C(=O)O[C@H](c3ccccc3)[C@H](c3ccccc3)N1[C@@H]2c1ccccc1OCCO,0.159
12,CCc1cccc(NC(=O)O[C@H]2[C@H](OC(=O)Nc3ccc4c(c3)OCO4)[C@H](OC(=O)Nc3ccc4c(c3)OCO4)[C@@H](OC)O[C@@H]2CO)c1,0.817
13,C=C(COC)/C(=C/C[C@H](OC(=O)c1ccncc1)c1cccc(OCCO)c1)c1cnc2ccccc2c1,-0.0681
14,COCCn1c(C(=O)N2CCCC2)cc2c1C[C@H]1CN(C(=O)c3ccccc3)[C@@](Cc3ccccc3)(C(=O)OC)[C@@H]21,0.6
15,O=C1C2C=CC(C(O)C(c3ccccc3)c3ccccc3)N(Nc3ccccc3)C2C(=O)N1c1ccccc1 (stereo not given),-0.0633
16,Cc1ccc(S(=O)(=O)N2[C@@H](c3ccccc3)C(C(=O)O)=CC[C@H]2c2ccc(C#N)cc2)cc1,0.0167
17,C=CCC(OC(C)=O)[C@@H]1[C@@H](N(Cc2cc3ccccc3o2)C(=O)c2ccc(-c3ccccc3)cc2)c2cc(OCCCO)ccc2N1C(=O)c1ccc2ccccc2n1 (stereo not given in full),-0.0901
